{
  "source": "the supplement of paper PMC6555819",
  "data": [
    {"test_system": "VDR:RXRa (NR concentration 270 nM, RXRa partner concentration 90 nM)", "assay": "PBM binding z-score (relative to random genomic background probes); higher = stronger binding; sequences stand for … in GC…GCGATTGACAGCGTAGAATGAAGG", "protocol": "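Protein-binding microarray (Agilent 4x180K custom design, double-stranded 60-nt probes: 5' GC cap, 34-nt variable region, 24-nt constant primer region; full probe sequence given). Purified or IVT nuclear receptor:RXRα heterodimers (3:1 NR:RXRα, mostly 270:90 nM) or homodimers were incubated for 1 h in PBS with 2% milk and no ligand, then detected with Alexa488 antibodies. Fluorescence from o1-orientation probes (~5 replicates averaged) was converted to z-scores against 500 random hg19 background probes. Variable regions are seed direct-repeat (DR0–DR5) sites, all their single-nucleotide variants and half-site ablations.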", "values": [
      {"sequence": "TCATATAGGTAAAGGTGAAAGTCGAACGATATGA", "PBM binding z-score": 0.971},
      {"sequence": "GCTGACGGGTCAAAGGTTATAGCATGAATAGAAT", "PBM binding z-score": 5.27},
      {"sequence": "ATATGGAGGTTATCGGGTCATTCAGTTTGCGCAT", "PBM binding z-score": 5.78},
      {"sequence": "CCTAGCAGGCTAGGGTCACTCAAGCATTTCGCTT", "PBM binding z-score": 2.72},
      {"sequence": "AATACAGAGTCATCGTAGGCCAGAGTACGCACAG", "PBM binding z-score": -0.242},
      {"sequence": "CCGACTGGGGCATAAGGTTAGCATAAGCCAGCCC", "PBM binding z-score": -0.409},
      {"sequence": "CCTGCTAAGTCAATGGTCAGCTAAAGCAGCTCGC", "PBM binding z-score": -0.304},
      {"sequence": "ATACCAAGGTGTTCGTGAGGTCGTTGATACTAAC", "PBM binding z-score": 2.81},
      {"sequence": "CAGCCAAGGTCAGGGCCAGTATAGGAGGAACGTT", "PBM binding z-score": 2.4},
      {"sequence": "CCGACTGGGGTAGAAAGGTTACCATACCATCCGG", "PBM binding z-score": 0.692},
      {"sequence": "GCGACTGGGGCAAAGTAGGTTACCATAAGGTTGG", "PBM binding z-score": -0.0639},
      {"sequence": "ATCCCAAGGTGATCGTGAGGTCGTTGATACTAAC", "PBM binding z-score": 2.87},
      {"sequence": "TAGCCTAGGTCATGGGCCAGTACACCACGCGAAC", "PBM binding z-score": 2.38},
      {"sequence": "CCTAGTTGGTCAGGAGGTCAGACACCGGATATGA", "PBM binding z-score": 2.22},
      {"sequence": "TCGAGTAGGATAGGGGCATTCAGAATGGCGTCGA", "PBM binding z-score": -0.000288},
      {"sequence": "CAAACTAGGTCAAGAGGCCAAAGTCCGCTTCCCG", "PBM binding z-score": 2.16},
      {"sequence": "CTTGAAAGGTCGTGCTCAGGTGAGTATACCAAAC", "PBM binding z-score": 3.55},
      {"sequence": "TCATATAAGTAATACAGGTGAAAGTCGGCATCTA", "PBM binding z-score": 1.16},
      {"sequence": "CGTCCAAGGTAAGCAGGTCAGTGAAAGCGACGTG", "PBM binding z-score": 0.00518},
      {"sequence": "CGAACCAGGTCATCCAGGACAGTGAATACATTGA", "PBM binding z-score": 5.42},
      {"sequence": "GAAACGAGGGCAAGTTGATAGCAGAGTTTGATGG", "PBM binding z-score": 1.51},
      {"sequence": "CTAACTAGGTCAAGGACAGTGAATCTCCGCACGC", "PBM binding z-score": 1.3},
      {"sequence": "CAAACTAGGTAAAAGGTCAAAGTCGAGCCAACCA", "PBM binding z-score": 4.86},
      {"sequence": "CCTACTGGGCCAAAGGTCGTTGATTCCAATGCTC", "PBM binding z-score": 2.05},
      {"sequence": "TGAATGAGGTTAAAGATTAGGGAACGTGGCGTCG", "PBM binding z-score": 1.44},
      {"sequence": "CAAACTAGGTCCCGAAAGGTCAAAGTCGAATGAC", "PBM binding z-score": 4.92},
      {"sequence": "CCGACTGGGGCAAAGTTACCATAACGCACAGCCA", "PBM binding z-score": -0.545},
      {"sequence": "TAGCCTAGGTCAAGGGCCAGTATACCACGCGAAC", "PBM binding z-score": 1.6},
      {"sequence": "AGCCAAAGTTCACTAGGTAACGTAAGATTCAGCT", "PBM binding z-score": 3.41},
      {"sequence": "CTACCCAGGTGAACAAGGTCGTTGATTACTATTC", "PBM binding z-score": 5.31},
      {"sequence": "TCTTTTAGATCAACAGGAGGTTAAGAAAGATCGA", "PBM binding z-score": 0.982},
      {"sequence": "CGTCCAAGGTCAAGGCCAGTGAAAGAGACTCGAA", "PBM binding z-score": 3.69},
      {"sequence": "ACTATTAGTTGAGCCGAGGGCAACCGATAGGTTG", "PBM binding z-score": 0.613},
      {"sequence": "ACTCGGAGGACAAGGGTCAGAGCTACGCCAGTGA", "PBM binding z-score": 1.91},
      {"sequence": "TCTAGCAGGCCAGAGGGTAACTCAAGAGGTACGG", "PBM binding z-score": -0.204},
      {"sequence": "TCTCGGAGGACACGAAAGGTCAGCGCTCGACATC", "PBM binding z-score": 3.67},
      {"sequence": "AATACAGGGTCATCGTATGCCAGAGTACGCACAG", "PBM binding z-score": 5.08},
      {"sequence": "ACTATTAGTTGACTTAGGGCAACCGTTACGACGC", "PBM binding z-score": 0.577},
      {"sequence": "TCTCGGAGGACACGAAGGTCAGAGCTTTCCAGAG", "PBM binding z-score": 2.3},
      {"sequence": "AGAGCGAGGGCACGCTGAGTTGATAGCAGAGTAG", "PBM binding z-score": 1.86}
    ]}
  ]
}
